Data published in the supplement of paper PMC4022240.
± gives the standard deviation.

What was measured:
Experiment in all cases: peptide microarray binding signal (635 nm), min-max normalized on array (fraction of array maximum); higher = stronger binding
Details in all cases: peptide region: Unmod H2B variant
[1] = target: T1, HaloTag-ATRX ADD domain (163-292)
T1 chain: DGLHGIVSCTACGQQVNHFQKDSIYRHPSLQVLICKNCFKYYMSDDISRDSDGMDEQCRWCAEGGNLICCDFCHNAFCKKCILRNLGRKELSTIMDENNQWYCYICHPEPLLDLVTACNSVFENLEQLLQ
Outline: (§1)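 Two probe formats were used for 1 h at 4°C: biotin-labelled HaloTag reader fusions (10 nM to 1 μM) with streptavidin-Alexa Fluor 647, and rabbit histone antibodies (1:10,000 to 1:2,000) with anti-rabbit Alexa 647. Both were applied to nitrocellulose arrays of histone 13-mer peptide–cellulose conjugates printed in triplicate with a Cy3 tracer and blocked overnight at 4°C. Signal was read at 635 nm and misprints at 532 nm on an Axon GenePix 4000B. Binding signal is expressed as the triplicate-spot mean intensity, min-max scaled for each library.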

[2] = target: HaloTag-ING2 PHD (mouse Ing2 200-280)
Outline: as §1

[3] = target: anti-H3K4me3 antibody ab8580
Outline: as §1

[4] = target: anti-H3K9me3 antibody ab8898
Outline: as §1

[5] = binder concentration: 1:2,000 dilution
[6] = binder concentration: 1:10,000 dilution

| Binder | peptide microarray binding signal ([1]; binder concentration: 50 nM) | peptide microarray binding signal ([1]; binder concentration: 500 nM) | peptide microarray binding signal ([2]; binder concentration: 10 nM) | peptide microarray binding signal ([2]; binder concentration: 100 nM) | peptide microarray binding signal [3, 5] | peptide microarray binding signal [3, 6] | peptide microarray binding signal [4, 5] | peptide microarray binding signal [4, 6] |
| --- | --- | --- | --- | --- | --- | --- | --- | --- |
| GISSKAMSIMNSF [Unmod H2B variant G I S S K A M S I M N S F] | 0.0103 ± 0.00033 | 0.0293 ± 0.0012 | 0.011 ± 0.0025 | 0.0429 ± 0.016 | 0.00194 ± 0.00057 | 0.00228 ± 0.00014 | 0.000936 ± 5e-05 | 0.00144 ± 2.8e-05 |
| EGKKRKRTRKESY [Unmod H2B variant E G K K R K R T R K E S Y] | 0.00661 ± 0.00023 | 0.0101 ± 0.00031 | 0.00251 ± 0.00012 | 0.00326 ± 0.0001 | 0.000378 ± 3.9e-06 | 0.000913 ± 1.6e-05 | 0.000302 ± 1.5e-05 | 0.000404 ± 4.4e-06 |
| KRSRKESYSIYVY [Unmod H2B variant K R S R K E S Y S I Y V Y] | 0.00561 ± 0.00019 | 0.0029 ± 0.00042 | 0.00179 ± 4.2e-05 | 0.000496 ± 9.7e-06 | 0.00051 ± 7.5e-05 | 0.000685 ± 1.5e-05 | 0.000227 ± 4.1e-06 | 0.000634 ± 1.2e-05 |
| NSFVNDIFERIAG [Unmod H2B variant N S F V N D I F E R I A G] | 0.00721 ± 0.00059 | 0.00671 ± 0.00013 | 0.00364 ± 0.00012 | 0.003827 ± 3.3e-05 | 0.00198 ± 0.00015 | 0.002339 ± 2.1e-05 | 0.00074 ± 6.4e-06 | 0.001614 ± 1.6e-05 |
| DGKKRKRSRKESY [Unmod H2B variant D G K K R K R S R K E S Y] | 0.00834 ± 0.00013 | 0.00714 ± 0.00021 | 0.00221 ± 3.8e-05 | 0.00454 ± 0.00011 | 0.000623 ± 2e-05 | 0.000628 ± 6.7e-06 | 0.000151 ± 1.6e-06 | 0.000461 |
| AMGIMNSFVNDIF [Unmod H2B variant A M G I M N S F V N D I F] | 0.0068 ± 0.00037 | 0.0162 ± 0.0016 | 0.0083 ± 0.00011 | 0.0126 ± 0.00023 | 0.00362 ± 0.00022 | 0.00548 ± 0.00033 | 0.00285 ± 0.0002 | 0.00311 ± 5.3e-05 |
| GISSKAMGIMNSF [Unmod H2B variant G I S S K A M G I M N S F] | 0.00856 ± 0.00082 | 0.0227 | 0.00913 ± 0.00027 | 0.0416 ± 0.0056 | 0.00215 ± 0.00023 | 0.00348 ± 0.00045 | 0.000695 ± 1.2e-05 | 0.0011 ± 1.1e-05 |
| VPKKGSKKAINKA [Unmod H2B variant V P K K G S K K A I N K A] | 0.00639 ± 0.00069 | 0.0081 ± 0.00015 | 0.00263 ± 3.9e-05 | 0.0056 ± 0.00078 | 0.000529 ± 4.2e-05 | 0.000856 ± 8.9e-06 | 0.000196 ± 2.1e-06 | 0.000461 ± 8.7e-06 |
| KAQKKDGKKRKRS [Unmod H2B variant K A Q K K D G K K R K R S] | 0.0176 ± 0.012 | 0.00876 ± 0.00031 | 0.00275 | 0.00461 ± 0.00031 | 0.000415 ± 4.2e-06 | 0.00103 ± 2.1e-05 | 0.000227 | 0.000692 ± 7.3e-06 |
| NSFVTDIFERIAS [Unmod H2B variant N S F V T D I F E R I A S] | 0.00646 ± 0.0003 | 0.0141 ± 0.00044 | 0.00483 ± 0.00011 | 0.00815 ± 0.00095 | 0.00238 ± 0.00045 | 0.00308 ± 0.00038 | 0.000936 ± 2e-05 | 0.00208 ± 9.6e-05 |
| VHPDTGISSKAMG [Unmod H2B variant V H P D T G I S S K A M G] | 0.009373 ± 4.6e-05 | 0.0173 ± 0.0018 | 0.0154 ± 0.0017 | 0.0346 ± 0.0034 | 0.00563 ± 0.0004 | 0.00964 ± 0.0005 | 0.00272 ± 6.5e-05 | 0.00283 ± 4.9e-05 |
| YNKRSTITSREIQ [Unmod H2B variant Y N K R S T I T S R E I Q] | 0.00837 ± 0.00045 | 0.0253 ± 0.0034 | 0.0181 ± 0.00093 | 0.0337 ± 0.0033 | 0.00293 ± 0.00014 | 0.00382 ± 0.00016 | 0.000936 ± 1.5e-05 | 0.00213 ± 7.9e-05 |
| KRTRKESYSIYIY [Unmod H2B variant K R T R K E S Y S I Y I Y] | 0.015 ± 0.0008 | 0.0228 ± 0.0011 | 0.00716 ± 0.00018 | 0.0159 ± 0.0033 | 0.000529 ± 1.4e-05 | 0.0016 ± 5.3e-05 | 0.000468 ± 1.2e-05 | 0.0011 ± 1.1e-05 |
| IAGEASRLAHYNK [Unmod H2B variant I A G E A S R L A H Y N K] | 0.0147 ± 0.00017 | 0.0384 ± 0.0025 | 0.0361 ± 0.0036 | 0.0742 ± 0.0014 | 0.00521 ± 0.00045 | 0.00633 ± 0.00022 | 0.00217 ± 5.9e-05 | 0.00259 ± 4.6e-05 |
| KVLKQVHPDTGIS [Unmod H2B variant K V L K Q V H P D T G I S] | 0.00552 ± 0.00019 | 0.00971 ± 0.0005 | 0.00531 ± 0.00011 | 0.0101 ± 0.00011 | 0.000755 ± 1.8e-05 | 0.001655 ± 1.6e-05 | 0.000483 ± 2.8e-05 | 0.00346 ± 0.0011 |
| DIFERIASEASRL [Unmod H2B variant D I F E R I A S E A S R L] | 0.00655 ± 0.00034 | 0.00648 ± 0.00023 | 0.00454 ± 0.00011 | 0.0142 ± 0.0098 | 0.000793 ± 2.2e-05 | 0.00177 ± 2.9e-05 | 0.000453 ± 1.5e-05 | 0.001211 ± 1.2e-05 |
| APKKGSKKAITKA [Unmod H2B variant A P K K G S K K A I T K A] | 0.00592 ± 0.00021 | 0.00971 ± 0.00064 | 0.00239 ± 4.7e-05 | 0.00248 ± 6.3e-05 | 0.000264 ± 2.8e-06 | 0.00114 ± 3e-05 | 0.000302 ± 3.1e-06 | 0.000634 ± 1.2e-05 |
| AMSIMNSFVTDIF [Unmod H2B variant A M S I M N S F V T D I F] | 0.0108 ± 0.0002 | 0.0253 ± 0.001 | 0.01188 ± 7.7e-05 | 0.0239 ± 0.0025 | 0.00882 ± 0.0011 | 0.0132 ± 0.00021 | 0.00523 ± 0.00065 | 0.00571 ± 0.00035 |
| DIFERIAGEASRL [Unmod H2B variant D I F E R I A G E A S R L] | 0.0112 ± 0.00018 | 0.0406 ± 0.0012 | 0.013 ± 0.00037 | 0.0336 ± 0.00077 | 0.00406 ± 0.00012 | 0.00548 ± 0.00027 | 0.00234 ± 0.00013 | 0.003113 ± 2.6e-05 |
| KTQKKEGKKRKRT [Unmod H2B variant K T Q K K E G K K R K R T] | 0.0089 ± 0.00018 | 0.0148 ± 0.0025 | 0.003163 ± 1.7e-05 | 0.00857 ± 0.0013 | 0.00068 ± 1.9e-05 | 0.0012 ± 1.2e-05 | 0.000287 ± 5.9e-06 | 0.000865 ± 9e-06 |
